Rows were chosen to be rich in hits. Some 21% of all compounds tested hit in one or more screens of this group.
RORg inh: blocks mouse ROR gamma transcriptional activity; P51450; Drosophila S2 Gal4-RORgamma UAS-luciferase reporter, 20 h; Potency, µM (top dose mostly 53.6 µM), for the others: at the highest dose activity change, negative = inhibition, actives largely listed as inhibitors; actives 5.4% (n = 310,000); further: potency means the concentration at half of the fitted maximal effect; nearly all actives have a fitted effect of over 60% in size
Target sequence (P51450 whole entry, looked up, the tested form may be a part): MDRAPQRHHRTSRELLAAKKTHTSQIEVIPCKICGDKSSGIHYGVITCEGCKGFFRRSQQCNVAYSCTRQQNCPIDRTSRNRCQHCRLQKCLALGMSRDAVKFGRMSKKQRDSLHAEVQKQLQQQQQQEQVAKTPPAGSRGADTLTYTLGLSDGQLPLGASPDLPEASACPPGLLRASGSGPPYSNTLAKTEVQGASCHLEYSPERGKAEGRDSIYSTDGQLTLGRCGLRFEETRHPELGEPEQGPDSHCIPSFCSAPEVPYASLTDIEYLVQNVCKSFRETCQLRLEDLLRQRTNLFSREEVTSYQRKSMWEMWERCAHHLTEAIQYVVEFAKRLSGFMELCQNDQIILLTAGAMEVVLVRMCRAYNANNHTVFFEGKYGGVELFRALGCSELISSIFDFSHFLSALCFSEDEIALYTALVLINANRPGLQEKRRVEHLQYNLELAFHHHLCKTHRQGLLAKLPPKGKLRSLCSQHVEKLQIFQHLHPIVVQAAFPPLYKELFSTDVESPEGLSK
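Using a luciferase readout, inhibitors were identified by reduced reporter activity in Drosophila cells coexpressing a copper-inducible Gal4–ROR gamma fusion and UAS-driven Photinus luciferase, incubated 20 hr after 700 uM copper sulfate.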
TDP1 cell CPT: growth inhibition of DT40 Tdp1-/-;hTDP1 cells with camptothecin (screen for TDP1 inhibitors) | chicken DT40 Tdp1-/-;hTDP1 cells + 20 nM CPT, ATP luminescence, 48 h | Potency, µM (titrated, usually from 46.2 µM), inactives show at the highest dose activity change, negative = growth inhibition, hits mostly inhibitors | actives 12% (n = 420,000); further: potency means the concentration at half of the fitted maximal effect; nearly all actives have a fitted effect of over 55% in size
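Chicken DT40 Tdp1-/- cells stably complemented with human TDP1 were seeded at 400 cells/well in medium containing 20 nM camptothecin, exposed to pin-transferred compounds, and grown at 37 °C for at least 48 hr. Viability was read as ATP luminescence.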
TDP1 cell noCPT: qHTS for Inhibitors of human tyrosyl-DNA phosphodiesterase 1 (TDP1): qHTS in cells in absence of CPT; DT40 Tdp1-/- hTDP1 cells, no CPT, ATP luminescence, 48 h; Potency, µM (highest dose often 46.2 µM), for the others: at the top dose activity change, negative = growth inhibition, actives largely listed as inhibitors; actives 15% (n = 420,000); further: potency means the concentration at half of the fitted maximal effect; nearly all actives have a fitted effect of over 55% in size
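Growth of hTDP1-complemented DT40 Tdp1-knockout cells is measured by ATP luminescence after at least 48 hr compound exposure at 37 °C, with DMSO substituting for the 20 nM CPT used in the parallel screen.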
IL-1B inflam inh: inflammasome signaling inhibition, IL-1 beta readout. THP-1 LPS/ATP IL-1B secretion, AlphaLISA, 16 h; stronger effect = lower value. activity change, % at 57.5 µM. actives 4.7% (n = 360,000); in the data active means activity change below about -50%; inconclusive means mostly about -30% to -49%
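Secreted IL-1B measured by AlphaLISA bead assay after 16 h compound exposure of THP-1 cells; compounds (final up to 57.5 uM) added 1 h before LPS (250 ng/mL) and ATP (1.25 mM) stimulation; lower signal means less secretion.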
ELG1 DNA repair: inhibitors of ELG1-dependent DNA repair in HEK293T cells; HEK293T ELG1-luciferase reporter, luminescence, 16 h; DNA damage induced by 5-fluorouridine; Potency, µM (doses to about 46.1 µM), inactives show top-dose activity change, negative = inhibition, usual class: inhibitors; actives 2.3% (n = 330,000); further: potency means the concentration at half of the fitted maximal effect; nearly all actives have a fitted effect of over 55% in size
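Overnight (16 hr) co-exposure of 2,000 cells/well to 5-fluorouridine and compound at 37 °C preceded detection. Luciferase was quantified via ONE-Glo luminescence; loss of signal denotes inhibition.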
Gal4-VP16 FLuc: inhibits Gal4-VP16 luciferase reporter, ROR gamma counter-screen; actives 3.5% (n = 310,000); Potency, µM (doses to about 53.6 µM), inactives show at the highest dose activity, negative = inhibition, actives largely listed as inhibitors; Drosophila S2 Gal4-VP16 UAS-luciferase, luminescence, 20 h; AID 2546;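 further: Gal4-VP16 expression switched on by copper sulfate through the metallothionein promoter; potency means the concentration at half of the fitted maximal effect; nearly all actives have a fitted effect of over 50% in size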
* = called active by the depositor; u = inconclusive; x = no result given; ! = repeats disagree; [ ] = remark or other dose. Unless noted, the call rests on the fitted dose curve; in most records, active means well fitted curve in the direction sought with a large enough effect; inconclusive means small, poorly fitted or top-dose-only effect, or another doubt; inactive means no such curve, though single readings can be large; an effect the other way counts as inactive or inconclusive. On the % scale 0 is the no-effect control and ±100 the full control effect.

SMILES | RORg inh | TDP1 cell CPT | TDP1 cell noCPT | IL-1B inflam inh | ELG1 DNA repair | Gal4-VP16 FLuc
CN1CCN(C(=S)c2ccc([N+](=O)[O-])cc2)CC1 | 3.9% | 1.6% | -15.8% | 0.0 | u | 4.0%
O=C1NC(=O)[C@]2(Cc3ccccc3N3CCN(c4ccccc4)CC32)C(=O)N1Cc1ccccc1 (stereo partly specified) | 22.3% | 20.6µM* | 23.1µM* | -23.1 | u | 3.7%
CCc1nnc(NC(=O)CCc2nc(C3=CCN(C)CC3)no2)s1 | 5.1% | -8.7% | -16.8% | -53.8* | 13.1% | 3.8%
COC(=O)C1=C(c2ccc(F)cc2OCc2ccccc2)C[C@@H]2CC[C@H]1N2C(=O)NCCc1ccc(F)cc1 | x | u | 20.6µM* | u | u | x
NC(=S)Nc1ccccc1 | 4.1% | x | x | x | x | 5.6%
COC(=NC1CCCCC1)C(O)c1c[nH]c2ccccc12 (stereo unspecified) | 0.2% | -4.2% | -11.9% | 37.4 | 1.9% | 4.9%
CCOC(=O)c1cc2c(cn1)[C@@H](CCO)NC2 | x | 0.4% | -1.7% | -21.5 | x | x
CCCOc1ccc(N2C(=O)CC(N3CCC(O)(c4cccc(C(F)(F)F)c4)CC3)C2=O)cc1 (stereo unspecified) | u | -23.6% | -36.2% | -8.5 | u | -1.8%
CCN1CC2(OC(=O)c3ccccc3NC(C)=O)CCC(OC)[C@]34C1[C@H](CC23)[C@@]1(O)C[C@H](OC)[C@H]2CC4C1(O)[C@H]2OC (stereo partly specified) | 10.8% | x | x | x | x | -0.4%
COc1ccc([C@@H]2COc3c(ccc4c3C=CC(C)(C)O4)C2)c(OC)c1 | x | 2.3% | 6.2% | -9.5 | x | x
CCC(C)C1N=C(c2ccccc2)c2cc(Cl)ccc2N(CC(=O)NCc2ccco2)C1=O (stereo unspecified) | 13.3% | -29.4% | -22.5% | -9.9 | -5.1% | -22.0%
N#Cc1nn(-c2c(Cl)cc(C(F)(F)F)cc2Cl)c(N)c1S(=O)C(F)(F)F (stereo unspecified) | u | 9.62µM* | 8.57µM* | x | x | 20µM*
CC(C)(C)NC(=S)/N=C(\N)N[N+](=O)[O-] | 10µM* | -6.8% | 18.7% | 43.2 | -0.9% | u
CN1[C@@H]2CC[C@H]1CC(OC(c1ccc(F)cc1)c1ccc(F)cc1)C2 (stereo partly specified) | u | 6.68µM* | 9.44µM* | x | x | -3.3%
CC(C)[C@H](NC(=O)[C@H](CCC(=O)O)NC(=O)[C@H](Cc1ccccc1)NC(=O)[C@H](C)NC(=O)[C@@H](N)Cc1ccc(O)cc1)C(=O)N[C@H](C(=O)NCC(N)=O)C(C)C | x | u | -15.6%[4.12 µM] | x | x | x
COc1cc2[nH]c(=O)n(-c3cccc(Cl)c3)c(=O)c2cc1OC | -2.7% | -5.5% | -7.8% | -1.6 | 9.6% | -2.9%
CCCOP(=O)(OCCC)c1nc(-c2ccccc2)oc1NCc1ccccc1 | u | 23.1µM* | u | -115.5* | u | -11.7%
Cc1cc2c(cc1C)NP(=S)(c1ccccc1)N2 | x | -9.9% | -16.7% | -11.3 | x | x
c1cc2cc(c1)C[n+]1ccc(c3ccccc31)NCc1ccc(cc1)CNc1cc[n+](c3ccccc13)C2 | 0.2% | 9.44µM* | 6.68µM* | x | x | -19.0%
CCn1cc(CN(C)S(=O)(=O)c2ccc3ccccc3c2)c(C)n1 | u | 5.17µM* | 5.8µM* | 7.5 | -12.3% | u
NC(=O)Cc1cccc(C(=O)c2ccccc2)c1N | x | -13.5% | u | x | x | x
CC(C)c1ccc(NC(=O)CN2C(=O)CN=C(c3ccccc3)c3ccccc32)cc1 | x | -17.3% | u | x | x | x
CC(C)=O | 13.6% | u | u | x | x | -17.0%
CCCC1(CCO)C(=O)NC(=S)NC1=O | x | 10.7% | 0.0% | 6.5 | x | x
O=c1[nH]c(=S)n(Cc2ccc(F)cc2)c(O)c1/C=N/N1CCCCC1 | 11.2µM* | -17.9% | u | -11.0 | -11.3% | u
SMILES | RORg inh | TDP1 cell CPT | TDP1 cell noCPT | IL-1B inflam inh | ELG1 DNA repair | Gal4-VP16 FLuc
COCCCOc1ccnc(CS(=O)c2nc3ccccc3[nH]2)c1C (stereo unspecified) | -13.2% | 23.7µM* | u | 17.4 | u | -3.1%
CN1CCC(O)(c2ccccc2)C(C(=O)c2ccccc2)C1 (stereo unspecified) | u | 9.2µM* | 18.4µM* | -20.9 | 14.5% | u
Cc1ccc(-c2nc(S(=O)(=O)c3ccccc3)c(SCC(=O)NC3CCCCC3)o2)cc1 | x | 13µM* | u | x | x | x
CCCN(c1ccc(C(C)C)cc1)S(=O)(=O)c1ccc2c(c1)CCN2C(=O)CC | x | u | 7.31µM* | x | x | x
COC(=O)C1=C(c2ccc(OC)c(OC)c2)C[C@@H]2CC[C@H]1N2C(=O)NC1CC1 | x | u | -15.4% | 1.3 | 18.9% | x
COC1=C(C)C(=O)C2=C(C1=O)C(CO)N1C(C#N)C3CC4C(C1C2N1CCOC41)N3C (stereo unspecified) | x | 0.0517µM* | 0.146µM* | -102.5* | x | x
CCCCc1cc(=O)oc2cc(OCC(=O)N3C[C@H]4C[C@@H](C3)c3cccc(=O)n3C4)c(Cl)cc12 | 25.4% | u | u | -12.0 | 17.7% | -5.9%
O[C@H]1[C@H]2[C@H](O)CCCN2C[C@H]1O | -20.0% | 8.0% | -15.9% | x | x | -7.1%
COC(C(=O)C(O)C(C)O)C1Cc2cc3cc(OC4CC(OC5CC(O)C(OC)C(C)O5)C(OC(C)=O)C(C)O4)c(C)c(O)c3c(O)c2C(=O)C1OC1CC(OC2CC(OC3CC(C)(O)C(OC(C)=O)C(C)O3)C(O)C(C)O2)C(O)C(C)O1 (stereo unspecified) | 1.26µM* | x | x | x | x | 1µM*
CC(C)[C@]1(O)[C@@H](OC(=O)c2ccc[nH]2)[C@@]2(O)[C@@]3(C)C[C@]4(O)O[C@@]5([C@H](O)[C@@H](C)CC[C@]35O)[C@@]2(O)C41C | -29.7% | -12.3% | u | x | x | -0.9%
